From PubChem BioAssay
“And” between values parts separate entries of the source, which are not always exact repeats. Equal entries are not always repeated. Values without a mark were called inactive. The source made the active and inactive calls.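 Rule for the calls: active = inhibition at or above 50% relative to wild type and mutant plate controls; inactive = inhibition below 50%.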

Test: loss of swimming-algae plug formation – whole organism, Chlamydomonas reinhardtii, WT vs cilia-less mutant, absorbance, 96-well, primary screen (AID 463189);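 note: 0% = wild type cc124 cells in DMSO and 100% = ciliumless bld1 mutant cells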
Conditions: Chlamydomonas reinhardtii gravitaxis, OD600 absorbance, 2 days; at 10 µM; stronger effect = higher value
With `N#CC1=C(N)N(c2ccccc2)C(c2ccccc2)C1(C#N)C#N` (stereo not given) the inhibition was 58.7% (active).
In the case of `CC(C)NCC(O)COc1cccc2[nH]ccc12` (stereo not given), the inhibition is reported as -3.19% and 0.043%.
With `COCc1cc(=O)[nH]c(Nc2nc3ccccc3o2)n1` the inhibition was 4.61%.
For `O=C(O)c1cc(=O)cc(C(=O)O)[nH]1`, the inhibition was 3.81%.
Work on `Cc1cc(C)n(S(=O)(=O)Cc2ccccc2)n1` yielded an inhibition of -10%.
`Cn1c(Cl)cnc1C1CC(=O)c2cc(Cl)ccc2O1` (stereo not given) gave an inhibition of -12.2%.
With `CCOC(=O)CC(C#N)c1cn(C)c2ccccc12` (stereo not given) the inhibition was 13.1%.
Work on `CCCC(=O)Nc1ccc(OCC(O)CNC(C)C)c(C(C)=O)c1` (stereo not given) yielded an inhibition of -6.41%.
Work on `CC1(C)SC2[C@H](NC(=O)C(NC(=O)N3CCNC3=O)c3ccccc3)C(=O)N2C1C(=O)O` (stereo not given in full) yielded an inhibition of 6.16%.
In the case of `CCOC(=O)C1=C(CSc2nc(C)cc(C)c2C#N)OC(N)=C(C#N)C1c1cccs1` (stereo not given), the inhibition is reported as 8.41%.
With `Cc1ccc(N(CC2=NCCN2)c2cccc(O)c2)cc1` the inhibition was 4.48% and 1.6% and -7.32%.
With `Cc1cc(NS(=O)(=O)c2ccc(N)cc2)no1` the inhibition was 1.6%.
With `O=c1cc(NCc2ccccc2)nc2n1CCCS2` the inhibition was 4.05%.
`COc1ccc2c(C)nc(Nc3nc(C)cc(C)n3)nc2c1` showed an inhibition of -4.58%.
In the case of `Fc1cc(F)c(F)c(SCCc2ccncc2)c1F`, the inhibition is reported as 97.5% (active).
In the case of `CN1CCN(C2=Nc3ccccc3Oc3ccc(Cl)cc32)CC1`, the inhibition is reported as 27.3% and 39.2%.
With `Cc1cnc(NC(=O)C2=C(O)c3ccccc3S(=O)(=O)N2C)s1` the inhibition was 0.844% and -7.88%.
For `COc1cccc2c1C(=O)c1c(O)c3c(c(O)c1C2=O)C[C@@](O)(C(=O)CO)C[C@@H]3O[C@H]1C[C@H](N)[C@H](O)[C@H](C)O1`, the inhibition was 1.03%.
For `O=S(=O)(c1cccc2cnccc12)N1CCCNCC1`, the inhibition was 0.327%.
In the case of `CC(C)Cc1ccc(C(C)C(=O)O)cc1` (stereo not given), the inhibition is reported as 1.82% and -1.73%.
With `C[C@H](CS)C(=O)N1CCC[C@H]1C(=O)O` the inhibition was -3.81% and 9.89%.
With `COC(=O)C1=C(C)NC(C)=C(C(=O)OC)C1c1ccccc1[N+](=O)[O-]` the inhibition was -13.6% and -16.5%.
`O=C(c1ccc2c(c1)OCCO2)N1CCCCC1` gave an inhibition of -4.88%.
With `Nc1ccc(S(=O)(=O)Nc2ncccn2)cc1` the inhibition was -12.2%.
Compound `COc1ccccc1C1C(C#N)=C(N)Oc2cc(C)n(Cc3ccccn3)c(=O)c21` (stereo not given) has an inhibition of 7.42%.
Work on `CC(=O)O[C@H]1C(=O)[C@]2(C)[C@H]([C@H](OC(=O)c3ccccc3)[C@]3(O)C[C@H](OC(=O)[C@H](O)[C@@H](NC(=O)c4ccccc4)c4ccccc4)C(C)=C1C3(C)C)[C@]1(OC(C)=O)CO[C@@H]1C[C@@H]2O` yielded an inhibition of 0.148%.
With `CCC(=O)O[C@@H]1CC(=O)O[C@H](C)CC=CC=C[C@@H](O)[C@H](C)C[C@H](CC=O)[C@H](O[C@H]2O[C@H](C)[C@@H](O[C@H]3C[C@@](C)(O)[C@@H](OC(=O)CC)[C@H](C)O3)[C@H](N(C)C)[C@H]2O)[C@H]1OC` the inhibition was 66.6% (active).
For `CCCn1c(=O)[nH]c(=O)c2[nH]cnc21`, the inhibition was 4.71% and 14.1%.
With `CC[N+](C)(C)Cc1ccccc1Br` the inhibition was 3.29% and 10.5%.
`COC(=O)c1cc(=O)n2c(-c3ccc(OC)cc3)csc2n1` gave an inhibition of -2.61%.
Compound `COc1ccccc1OCC(O)COC(N)=O` (stereo not given) has an inhibition of -8.84%.
For `COc1cc2nc(N3CCN(C(=O)c4ccco4)CC3)nc(N)c2cc1OC`, the inhibition was -2.52%.
For `Cc1nnc(SCC2=C(C(=O)O)N3C(=O)[C@@H](NC(=O)Cn4cnnn4)[C@H]3SC2)s1`, the inhibition was 9.57% and 15.2%.
In the case of `Clc1ccc2c(c1)C(N1CCNCC1)=Nc1ccccc1O2`, the inhibition is reported as -13.2% and 2.47%.
`CC1(C)S[C@@H]2[C@H](NC(=O)[C@H](C(=O)O)c3ccsc3)C(=O)N2[C@H]1C(=O)O` gave an inhibition of 11.7%.
Work on `O=C(O)c1cc(=O)c2c(OCC(O)COc3cccc4oc(C(=O)O)cc(=O)c34)cccc2o1` yielded an inhibition of -9.3%.
For `CC[C@H]1OC(=O)C[C@@H](O)[C@H](C)[C@@H](O[C@@H]2O[C@H](C)C[C@H](N(C)C)[C@H]2O)[C@@H](CC=O)C[C@@H](C)C(=O)C=C[C@]2(C)O[C@H]2[C@@H]1C`, the inhibition was 59.9% (active).
`O=C(O)CCNC(=O)c1ccccc1` showed an inhibition of 27.8%.
`CC[C@H](C)C(=O)O[C@H]1C[C@@H](C)C=C2C=C[C@H](C)[C@H](CC[C@@H]3C[C@@H](O)CC(=O)O3)[C@H]21` showed an inhibition of 14.3%.
With `Cc1ccc(C2C3CN(C(C)C)CC=C3C(C#N)=C(N)C2(C#N)C#N)cc1` (stereo not given) the inhibition was 8.92%.
